# The whole screen tested about 1,300 compounds, of which about 750 (58%) were called active. Some of the results follow.
# Molecular target: Sulfhydryl oxidase 1 (Homo sapiens) (UniProt O00391)
# Assay: inhibition of human sulfhydryl oxidase QSOX1 – biochemical, ROS-Glo H2O2 luminescence, HTS, primary screen (AID 1347418)
# Settings: recombinant QSOX1, ROS-Glo H2O2 luminescence; at 12.5 µM; active compounds read high; active = any value above zero
# Sequence of Sulfhydryl oxidase 1 (Homo sapiens) (O00391 whole entry, looked up): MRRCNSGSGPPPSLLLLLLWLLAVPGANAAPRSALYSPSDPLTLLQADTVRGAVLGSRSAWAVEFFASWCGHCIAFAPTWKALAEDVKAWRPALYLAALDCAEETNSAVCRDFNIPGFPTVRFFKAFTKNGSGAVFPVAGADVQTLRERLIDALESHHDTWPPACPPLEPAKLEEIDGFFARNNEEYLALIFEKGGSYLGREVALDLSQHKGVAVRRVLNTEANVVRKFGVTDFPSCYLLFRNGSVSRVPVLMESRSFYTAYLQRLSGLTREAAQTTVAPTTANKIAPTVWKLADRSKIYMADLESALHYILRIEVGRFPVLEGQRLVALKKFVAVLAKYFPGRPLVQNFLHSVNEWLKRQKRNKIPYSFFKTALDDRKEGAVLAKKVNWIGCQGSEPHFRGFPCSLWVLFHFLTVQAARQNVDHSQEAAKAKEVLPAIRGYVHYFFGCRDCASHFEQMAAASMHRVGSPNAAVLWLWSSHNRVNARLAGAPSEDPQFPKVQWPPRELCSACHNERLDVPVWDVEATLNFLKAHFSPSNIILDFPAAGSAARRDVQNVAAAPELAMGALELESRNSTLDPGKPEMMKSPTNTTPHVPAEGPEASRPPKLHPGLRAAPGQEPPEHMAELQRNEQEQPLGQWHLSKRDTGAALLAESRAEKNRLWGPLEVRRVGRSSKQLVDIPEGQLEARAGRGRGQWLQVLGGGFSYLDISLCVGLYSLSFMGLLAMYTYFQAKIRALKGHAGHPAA
row,SMILES,inhibition
1,CN1C2CCC1CC(OC(=O)C(O)c1ccccc1)C2 (configuration not stated),-5.9% (inactive)
2,CCn1cc(C(=O)O)c(=O)c2cc3c(cc21)OCO3,2.6% (active)
3,OCCN(CCO)c1nc(N2CCCCC2)c2nc(N(CCO)CCO)nc(N3CCCCC3)c2n1,46.4% (active)
4,CCOC(=O)N1CCC(=C2c3ccc(Cl)cc3CCc3cccnc32)CC1,-1.5% (inactive)
5,Clc1nccc2c1ccc1ccccc12,-1.8% (inactive)
6,OC(CN1CCC(Cc2ccc(F)cc2)CC1)c1ccc(Cl)cc1 (configuration not stated),7.6% (active)
7,N[C@@H](Cc1c[nH]c2ccc(O)cc12)C(=O)O,8.4% (active)
8,C#CC(N)CCC(=O)O (configuration not stated),5.9% (active)
9,COc1cc2c(cc1OC)C1CC(=O)C(CC(C)C)CN1CC2 (configuration not stated),2.6% (active)
10,OC[C@H]1NC[C@@H](O)[C@@H]1O,3.1% (active)
11,O=C(/C=C/c1ccc(O)c(O)c1)OCCc1ccccc1,19.7% (active)
12,CCOC(=O)C12CC1/C(=N/O)c1ccccc1O2 (configuration not stated),0.7% (active)
13,N[C@@H](Cc1ccc(O)c(I)c1)C(=O)O,-5.7% (inactive)
14,N#CC(C#N)=C(N)/C(C#N)=C/c1ccc(O)cc1,11.6% (active)
15,COc1cc2nc(N(C)CCCNC(=O)C3CCCO3)nc(N)c2cc1OC (configuration not stated),1.1% (active)
16,NCCCCC(=O)O,-2.5% (inactive)
17,Cc1nn(-c2ccccc2)c(C)c1C=NN1CCN(Cc2ccccc2)CC1,5.8% (active)
18,C=CCN1CCc2c(cc(O)c(O)c2Cl)C(c2ccccc2)C1 (configuration not stated),31.6% (active)
19,CC(C)CC(NP(=O)(O)O[C@@H]1O[C@@H](C)[C@H](O)[C@@H](O)[C@H]1O)C(=O)NC(Cc1c[nH]c2ccccc12)C(=O)O (some centres not stated),4.6% (active)
20,COc1ccccc1N1CCN(CCCCNC(=O)c2ccc3ccccc3c2)CC1,12.2% (active)
21,CCCCCCCCc1ccc(-c2ccc(C(=O)O)cc2)cc1,-5.7% (inactive)
22,OC(CCN1CCCCC1)(c1ccccc1)C1CC2C=CC1C2 (configuration not stated),2.7% (active)
23,COCc1nc2c([nH]1)c(=O)n(C)c(=O)n2CC(C)C,-1.5% (inactive)

row,SMILES,inhibition
1,Nc1ncnc2n[nH]c(Nc3ccc(F)cc3)c12,19.7% (active)
2,CC(N)C(=O)OC(C)(C)Cc1ccc(Cl)cc1 (configuration not stated),-3.5% (inactive)
3,c1ccc2c(c1)CC(N1CCN(c3cccc4c3OCCO4)CC1)C2,4.5% (active)
4,CC[C@H](NC(=O)c1c(C)c(-c2ccccc2)nc2ccccc12)c1ccccc1,-2% (inactive)
5,OC1(c2ccc(Cl)cc2)CCN(Cc2c[nH]c3ccccc23)CC1,-1.5% (inactive)
6,C/C(=C\c1ccc(C(=O)O)cc1)c1ccc2c(c1)C(C)(C)CCC2(C)C,1.8% (active)
7,COc1ccc2c(c1)CCC1C2CC[C@@]2(C)C1CC[C@@H]2NCCCCCCN1C(=O)CCC1=O (some centres not stated),-2.7% (inactive)
8,CCCC[C@@]1(C2CCCC2)Cc2cc(OCC(=O)O)c(Cl)c(Cl)c2C1=O,4.2% (active)
9,NC(N)=NC(=O)c1nc(Cl)c(N)nc1N,-2.5% (inactive)
10,Cn1c(=O)c2[nH]c(-c3ccccc3)nc2n(C)c1=O,-2.7% (inactive)
11,NC(=O)c1cn(Cc2c(F)cccc2F)nn1,1.3% (active)
12,COC(=O)C(C)(N)Cc1ccc(O)cc1 (configuration not stated),-0.8% (inactive)
13,S=C(S)N1CCCC1,19.5% (active)
14,CN1CCC[C@H]1c1cccnc1,-0.6% (inactive)
15,CCCCCCCCCCCCCCSCC(=O)O,-7.6% (inactive)
16,NCC(O)(CS(=O)(=O)O)c1ccc(Cl)cc1 (configuration not stated),7.3% (active)
17,CC(C)NCC(O)COc1ccc(COCCOC(C)C)cc1 (configuration not stated),3.9% (active)
18,NC(=O)c1ccccc1,7.2% (active)
19,O=C(Nc1nc2ccccc2n1CCN1CCOCC1)c1cccc([N+](=O)[O-])c1,0.4% (active)
20,O=C(C1CCCCC1)N1CC(=O)N2CCc3ccccc3C2C1 (configuration not stated),1.7% (active)
21,NC(C(=O)N[C@@H]1C(=O)N2C(C(=O)O)=C(Cl)CS[C@H]12)c1ccccc1 (some centres not stated),0.4% (active)
22,OC[C@H]1O[C@@H](n2cnc3cncnc32)[C@H](O)[C@@H]1O,4.9% (active)
23,O=C(O)C1CCNCC1,-2.2% (inactive)

row,SMILES,inhibition
1,CC(N=C(NC#N)Nc1ccncc1)C(C)(C)C (configuration not stated),4.4% (active)
2,CC(=O)[C@H]1CC[C+]2C3CC=C4C[C@@H](OS(=O)(=O)[O-])CC[C@]4(C)C3CC[C@@]21C (some centres not stated),1.8% (active)
3,CCCCCC(O)CCCC(=O)O (configuration not stated),1.1% (active)
4,COc1cc2nc(N3CCN(C(=O)C4CCCO4)CC3)nc(N)c2cc1OC (configuration not stated),0.3% (active)
5,COC(=O)C1=C(C)NC(C)=C(C(=O)OC)C1c1ccccc1[N+](=O)[O-],-1.1% (inactive)
6,N#C/C(=C\c1ccc(-c2cc(Cl)ccc2Cl)o1)C(=O)Nc1cccc2ncccc12,3.5% (active)
7,CO[C@@]1(NC(=O)CSCC#N)C(=O)N2C(C(=O)O)=C(CSc3nnnn3C)CS[C@@H]21,0.7% (active)
8,CC(C)c1cccc(C(C)C)c1N1C(=O)c2ccc(O)cc2C1=O,0.3% (active)
9,CN1Cc2c(N)cccc2C(c2ccccc2)C1 (configuration not stated),5.3% (active)
10,COc1nc(C)nc(Cl)c1NC1=NCCN1,-8.3% (inactive)
11,CCN(c1nc(N)c(C(=O)N=C(N)N)nc1Cl)C(C)C,-3.8% (inactive)
12,N[C@H]1CONC1=O,-12.9% (inactive)
13,OCc1cc(C(O)CNCCCCCCOCCCCc2ccccc2)ccc1O (configuration not stated),12.5% (active)
14,CCN1CCC[C@H]1CNC(=O)c1cc(S(N)(=O)=O)ccc1OC,-1.2% (inactive)
15,CN1CCN(C2=Nc3cc(Cl)ccc3Nc3ccccc32)CC1,22.2% (active)
16,NS(=O)(=O)C1=[C+]C=[C+]c2c1c([N+](=O)[O-])cc1nc([O-])c([O-])nc21,-4.9% (inactive)
17,NCCNC(=O)c1ncsc1-c1cccc(F)c1,0.5% (active)
18,CNC(=O)c1cc2c(cn1)[nH]c1ccccc12,-3.2% (inactive)
19,NCC(O)C1CCCCCCC1 (configuration not stated),11.2% (active)
20,CN1CCC2(CCN3CCc4c(oc5ccccc45)C3C2)N(C)C1=O (configuration not stated),-6.5% (inactive)
21,CC(C)(Sc1ccc(CCN(CCCCC2CCCCC2)C(=O)NC2CCCCC2)cc1)C(=O)O,0.8% (active)
22,C#CCN1C(C)=C(C(=O)OC)C(c2cccc([N+](=O)[O-])c2)C(C(=O)OCC)=C1C (configuration not stated),-3% (inactive)
23,O=C(O)[C@H]1NCCC[C@H]1C(=O)O,-0.4% (inactive)

row,SMILES,inhibition
1,C[C@H]1c2cccc(O)c2C(O)=C2C(=O)[C@]3(O)C(O)=C(C(N)=O)C(=O)[C@@H](N(C)C)[C@@H]3[C@@H](O)[C@@H]21,-1.5% (inactive)
2,CN=C(N)NCCC[C@H](N)C(=O)O,-2.7% (inactive)
3,CCCc1c(OCCCOc2ccc(OCC(=O)O)cc2)ccc(C(C)=O)c1O,4.1% (active)
4,O=C1CCc2cc(OCCCCc3nnnn3C3CCCCC3)ccc2N1,1.5% (active)
5,O=c1cc(O)cc(/C=C/c2ccc(O)c(O)c2)o1,30.2% (active)
6,CC(O)C(O)[C@H]1CNc2nc(N)[nH]c(=O)c2N1 (some centres not stated),1.5% (active)
7,CN(C)CCOC(=O)COc1ccc(Cl)cc1,-2.9% (inactive)
8,CC1(C)CCC=[N+]1[O-],-1.5% (inactive)
9,CN(C)CCCc1cc(C(=O)Nc2ccc(-c3ccncc3)cc2)ccc1O,2.5% (active)
10,c1cnc(N2CCN(Cc3ccc4c(c3)OCO4)CC2)nc1,-0.2% (inactive)
11,O=C(O)CCc1nc(-c2ccccc2)c(-c2ccccc2)o1,3.2% (active)
12,CN/C(=C\[N+](=O)[O-])NCCSCc1ccc(CN(C)C)o1,-12.3% (inactive)
13,CN(C)C(=O)n1nnnc1Cc1ccc(-c2ccccc2)cc1,5.2% (active)
14,C[C@]12CCC(=O)C=C1CC[C@@H]1[C@@H]2C(=O)C[C@@]2(C)[C@H]1CC[C@]2(O)C(=O)CO,4.5% (active)
15,CCOC(=O)C1=C(C)NC(C)=C(C(=O)OC)C1c1cccc([N+](=O)[O-])c1 (configuration not stated),1% (active)
16,O=C1Cc2c([nH]c3ccc(Br)cc23)-c2ccccc2N1,-0.3% (inactive)
17,N=C(N)c1ccc(OCCCCCOc2ccc(C(=N)N)cc2)cc1,1.1% (active)
18,C[C@]12C=CC(=O)C=C1CC[C@H]1[C@@H]3C[C@@H](O)[C@](O)(C(=O)CO)[C@@]3(C)C[C@H](O)[C@@]12F,-107% (inactive)
19,COc1ccccc1N1CCN(CCN(C(=O)c2ccc(I)cc2)c2ccccn2)CC1,11.2% (active)
20,Cc1ccc([N+](=O)[O-])cc1S(=O)(=O)N(C)C,9.9% (active)
21,O=C(/C=C/c1ccc(O)cc1)c1ccc(O)cc1O,20.8% (active)
22,O=c1[nH]c2ccccc2c2ccccc12,-9.8% (inactive)
23,N#C/C(=C\c1ccc(O)c(O)c1)C(=O)NCc1ccccc1,26.3% (active)

row,SMILES,inhibition
1,CC(=O)O[C@]1(C(C)=O)CC[C@H]2[C@@H]3C=C(Cl)C4=CC(=O)[C@@H]5C[C@@H]5[C@]4(C)[C@H]3CC[C@@]21C,6.1% (active)
2,CC1=C(CC(=O)O)c2cc(F)ccc2/C1=C\c1ccc(S(C)(=O)=O)cc1,3.1% (active)
3,O=c1[nH]c(=O)n([C@H]2C[C@H](O)[C@@H](CO)O2)cc1Br,2.6% (active)
4,O=C(O)c1cc2cc(F)ccc2[nH]1,6.8% (active)
5,C1CCC(N=C(NC23CC4CC(CC(C4)C2)C3)N2CCOCC2)CC1,-2.2% (inactive)
6,CN(Cc1cnc2nc(N)nc(N)c2n1)c1ccc(C(=O)N[C@@H](CCC(=O)O)C(=O)O)cc1,-2.2% (inactive)
7,NC(=O)OCC(COC(N)=O)c1ccccc1,1.7% (active)
8,Nc1nc2ccc(OC(F)(F)F)cc2s1,-3.9% (inactive)
9,O=C(NCCN1CCOCC1)c1ccc(Cl)cc1,-3.4% (inactive)
10,Nc1ccn([C@H]2CC[C@@H](CO)O2)c(=O)n1,-3.2% (inactive)
11,NS(=O)(=O)C#Cc1ccccc1,0.5% (active)
12,CN(C)CCC=C1c2ccccc2CCc2ccccc21,-4.4% (inactive)
13,N#C/C(=C\c1ccc(O)c(O)c1)C(=O)NCCCc1ccccc1,21% (active)
14,CC1=C(/C=C/C(C)=C/C=C/C(C)=C/C(=O)O)C(C)(C)CCC1,2.4% (active)
15,O=[N+]([O-])c1ccc(-c2nc(-c3ccc(F)cc3)c(-c3ccncc3)[nH]2)cc1,6.9% (active)
16,OCc1ccc(-c2nn(Cc3ccccc3)c3ccccc23)o1,-2.6% (inactive)
17,C#C[C@]1(O)CC[C@H]2[C@@H]3CCC4=Cc5oncc5CC4(C)[C@H]3CCC21C (some centres not stated),3.6% (active)
18,CCCCC#Cc1nc(NC)c2ncn([C@@H]3O[C@H](CO)C(O)[C@@H]3O)c2n1 (some centres not stated),-4.5% (inactive)
19,O=c1c2ccccc2nc2n1CCc1c-2[nH]c2ccccc12,5% (active)
20,NCCc1cnc[nH]1,-5% (inactive)

# Source: PubChem BioAssay AID1347418 (Sanford-Burnham Center for Chemical Genomics, 2020)
